RTF Ca sens act: cardiac RTF calcium sensitization; P19429+P45379; IANBD-labeled TnC RTF fluorescence at EC20 calcium; 0% EC20 calcium, 100% full calcium; activation, % at 7.2 µM; 340,000 compounds, 0.24% hits;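 active means activation above the mean over all tested compounds plus 3 SD, cut at about 30% in these data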;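 further: rise in fluorescence read as greater calcium sensitivity of cardiac thin filaments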
eLon inh: inhibitors of E. coli Lon protease; P0A9M0; purified E. coli Lon protease, fluorescence polarization; inhibition, % at 7.94 µM; 360,000 compounds, 0.42% hits; AID 602123; in the data active means inhibition above about 13%, passing the limit was not always enough
C-LANA FP: inhibitors of KSHV LANA C-terminal domain DNA binding; AID 504423; inhibition, % at 9 µM; 340,000 compounds, 0.078% hits; MBP-C-LANA/FAM-LBS DNA binding, fluorescence polarization;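 active means highest replicate inhibition at or above 60% at 9 µM, even if other replicates fall short; inactive means all replicates below 60% inhibition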
Keap1 Nrf2 FP: disrupts human Keap1 binding to Nrf2 peptide | Q14145 | 340,000 compounds, 0.15% hits | Keap1 Kelch-Nrf2 peptide fluorescence polarization, 1536-well | inhibition, % at 9.4 µM; in the data active means inhibition above about 12%;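 further: human Keap1 Kelch domain with fluorescein labeled Nrf2 9mer peptide probe; higher means more block of Keap1 binding to Nrf2 peptide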
Target sequence (Q14145 whole entry, looked up, the tested form may be a part): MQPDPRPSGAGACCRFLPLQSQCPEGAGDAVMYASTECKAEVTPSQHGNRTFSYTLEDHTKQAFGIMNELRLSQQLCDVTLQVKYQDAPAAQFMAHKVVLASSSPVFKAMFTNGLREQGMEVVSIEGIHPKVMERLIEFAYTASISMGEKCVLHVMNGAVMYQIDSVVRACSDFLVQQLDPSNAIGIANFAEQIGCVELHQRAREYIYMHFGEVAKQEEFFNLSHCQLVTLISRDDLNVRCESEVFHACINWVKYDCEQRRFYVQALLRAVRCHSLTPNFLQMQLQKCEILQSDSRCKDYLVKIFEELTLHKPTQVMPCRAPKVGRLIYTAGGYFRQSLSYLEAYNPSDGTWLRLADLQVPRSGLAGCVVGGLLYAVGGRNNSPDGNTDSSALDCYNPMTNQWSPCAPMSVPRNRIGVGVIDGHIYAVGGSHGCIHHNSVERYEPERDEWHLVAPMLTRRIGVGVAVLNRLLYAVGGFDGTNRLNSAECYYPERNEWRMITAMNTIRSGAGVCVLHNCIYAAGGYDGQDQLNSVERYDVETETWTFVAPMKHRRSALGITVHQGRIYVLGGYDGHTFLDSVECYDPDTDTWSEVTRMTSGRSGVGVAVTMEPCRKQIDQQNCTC
RTF Ca sens inh: cardiac RTF calcium desensitization; P19429+P45379; inhibition, % at 7.15 µM; 340,000 compounds, 0.12% hits; IANBD-labeled cardiac RTF, Ca2+ fluorescence;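 active means inhibition above the mean inhibition of all tested compounds plus 3 SD, cut at about 17% in these data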;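 further: assay run at fixed EC70 calcium of 1.6 mM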
Each line names hits and unclear results; the compound was inactive in the other large screens. This is a sample that favours compounds with a hit; in the whole collection about 0.82% have one here.

COc1cccc(/C=C(/C#N)c2nc3ccccc3[nH]2)c1OC(C)C(=O)O (stereo unspecified)	RTF Ca sens act 35
Cc1cc(Br)ccc1NC(=O)CN(C)C(=O)Cn1c(=O)cnc2ccccc21	none
Cc1c(C)n(Cc2ccccc2)c2ncnc(Cl)c12	none
CCCCC[C@@H](C)N1C[C@@H](COCc2ccccc2)Oc2cc(N3CC[C@@H](N(C)C)C3)ccc2S1(=O)=O	none (no result: RTF Ca sens act, C-LANA FP, Keap1 Nrf2 FP, RTF Ca sens inh)
C=CCN1C(=O)/C(=C/C=C2/N(CC)c3ccc(S(=O)(=O)N(C)C)cc3N2CC)SC1=S	RTF Ca sens act 429.3
COc1cc(/C=C2/C(=N)N3C(SC)=NSC3=NC2=O)ccc1OC(=O)c1ccco1	none
Cc1ccccc1CN(C)C(C)C(=O)NCc1ccccc1 (stereo unspecified)	none
CC1(C)CC(=O)C=C(c2ccc(COC(=O)Cc3ccccc3)cc2)C1=O	none (no result: RTF Ca sens act, C-LANA FP, Keap1 Nrf2 FP, RTF Ca sens inh)
CCOc1cccc(/C=C(/C#N)c2nc3ccccc3[nH]2)c1OCC(=O)O	none
Nc1c(Cl)cc(-c2cn(CCC(=O)O)c(-c3ccncc3)n2)cc1Cl	none
CCSC1=N/C(=C\C=C2/Oc3ccccc3N2CC)C(=O)S1	RTF Ca sens act 39
CCN1CCN(C(=O)CCc2nnc(CCc3ccc(OC)cc3)o2)[C@@H](C)C1=O	none
Cc1cccc(S(=O)(=O)N2CCn3cccc3C2C)c1 (stereo unspecified)	none
CC(=O)c1cc(NC(=O)c2ccc(C)cc2)c(=O)oc1/C=C/N(C)C	RTF Ca sens act 36.1
CCC(C)N1C(=O)/C(=C/c2c(NCCCOC(C)C)nc3c(C)cccn3c2=O)SC1=S (stereo unspecified)	RTF Ca sens act 133.1
CCCN1CC=C2C(C#N)=C(N)C(C#N)(C#N)C(c3cccc(OC)c3OC)C2C1 (stereo unspecified)	RTF Ca sens act 53
O=c1[nH]c(SCc2ccc(OC(F)(F)F)cc2)nc2c1CCC2	none (no result: RTF Ca sens act, C-LANA FP, Keap1 Nrf2 FP, RTF Ca sens inh)
COc1cc(OC)c(OC)cc1/C=C1/Cc2ccccc2C1=O	RTF Ca sens act 31.4
Cc1ccc(NS(=O)(=O)c2ccc3c(c2)oc(=O)n3C)cc1	none
Cc1c(NC(=O)c2ccc(NS(=O)(=O)c3ccccc3)cc2)c(=O)n(-c2ccccc2)n1C	none
O=C(COC(=O)c1ccc(O)cc1)Nc1ccc2c(c1)OCCO2	RTF Ca sens act 30
N#CC1=C(N)SC(N)=C(C#N)C1c1ccnc2ccccc12	none
O=[N+]([O-])c1ccc(N2N=C(c3ccccc3)CC2c2ccccc2O)cc1 (stereo unspecified)	RTF Ca sens act 47
COc1cccc(/C=C(\C#N)c2nc3ccccc3[nH]2)c1OCC(=O)O	none
CCOC(=O)c1cc(C#N)c(SCC(N)=O)[nH]c1=O	none
CN1CCN(c2nc3c(c(=O)n(C)c(=O)n3C)n2Cc2ccccc2F)CC1	RTF Ca sens act 52.2
COC(=O)[C@@]1(C(C)C)N=C(c2cc(OC)c(OC)c(OC)c2)[C@]2(O1)C(=O)N(C)c1ccccc12	none (no result: RTF Ca sens act, C-LANA FP, Keap1 Nrf2 FP, RTF Ca sens inh)
C=C(C)C(=O)Nc1cccc(C2=NOC3(C2)C[C@@H](C(N)=O)N(C(=O)C2(C)CC2)C3)c1 (stereo partly specified)	C-LANA FP 105.2
CCOc1ccccc1C1C(C#N)=C(N)SC(N)=C1C#N	RTF Ca sens act 29.8
COc1ccc(CCNC(=O)c2ccc(Cl)c(S(=O)(=O)N3CCCC3)c2)cc1	none
COc1ccc(NC(=O)/C(C#N)=C/c2ccc(Br)o2)cc1	none
CCCc1cc(=O)[nH]c(SCC(=O)Nc2cc(S(=O)(=O)N3CCCCC3)ccc2C)n1	none
CCOC(=O)/C(=C\C=C1/Sc2cc(OCC)c(OCC)cc2N1CC)C(C)=O	RTF Ca sens act 515.6
CCSC1=N/C(=C\c2ccc3c(c2)OCO3)C(=O)S1	Keap1 Nrf2 FP inconclusive
CC(C)CNC(=O)C(=O)NCC1OCCN1S(=O)(=O)c1cccs1 (stereo unspecified)	none
Cc1cc(C(=O)OCC(=O)Nc2ccccc2Br)c(C)o1	none
CC(=O)Oc1ccc2c(c1)O/C(=C\c1ccncc1)C2=O	RTF Ca sens act 59.9, eLon inh 79.0
C=CCn1cc(/C=C/c2cc[n+](C)cc2)c2ccccc21	RTF Ca sens act 170
Cn1c(=O)c2c(nc(N3CCc4ccccc4C3)n2Cc2ccccc2F)n(C)c1=O	none
N#C/C(=C\c1ccc(-c2ccc(C(=O)O)cc2)o1)c1nc2ccccc2[nH]1	RTF Ca sens act 54.4
N#C/C(=C/c1ccc(N2CCCCC2)o1)C(=O)Nc1ccc(Cl)cc1	RTF Ca sens act 41
Cc1cc(C(=O)NNC(=O)Cc2ccc(Cl)c(Cl)c2)c(C)o1	none
Cc1ccc(S(=O)(=O)N2[C@@H](c3ccccc3)C(C(=O)O)=CC[C@H]2c2ccc(C(C)C)cc2)cc1	none
CCN(CC)c1ccc(/C=C/c2cc(-c3ccccc3)c3ccccc3n2)cc1	RTF Ca sens act 320
CCOC(=O)C(=O)Cc1cccnn1	C-LANA FP 72.0
COc1ccc(-n2nnnc2SCC(=O)N(C)C2CCS(=O)(=O)C2)cc1 (stereo unspecified)	none
CC1=Nc2ccccc2/C1=C\c1nc(-c2ccc(F)cc2)oc1O	RTF Ca sens act 84
O=C(CN1C(=O)/C(=C/c2ccco2)SC1=S)Nc1ccc(C(=O)O)c(O)c1	C-LANA FP 108.0
CCOC(=O)c1cc(C#N)c(SCC(=O)c2cc(C#N)c(SC)nc2C)[nH]c1=O	RTF Ca sens act 57.9
CC(C)C[C@H]1COc2cccc(N3CCC[C@H]3CO)c2S(=O)(=O)N1	none (no result: RTF Ca sens act, C-LANA FP, Keap1 Nrf2 FP, RTF Ca sens inh)
Cc1nnc(N2CCC(C(=O)N3CCCCC3)CC2)c2nn(-c3ccc(Cl)cc3)c(C)c12	none
CCN1/C(=C/c2ccc3cc(C)ccc3[n+]2CC)Sc2cc(C)ccc21	RTF Ca sens act 51
C/C(=N/NC(=O)CNC(=O)Cc1ccccc1)c1ccco1	RTF Ca sens act 38.9
O=C1C(=Cc2ccco2)CCCC1=Cc1ccco1	none
CC1C=CC=CC=CC=CC=CC=CC=CC(OC2OC(C)C(O)C(N)C2O)CC2OC(O)(CC(O)CC(O)C(O)CCC(O)CC(O)CC(=O)OC(C)C(C)C1O)CC(O)C2C(=O)O (stereo unspecified)	C-LANA FP 68
Nc1ccc(-c2c3ccc(=O)cc-3oc3cc(O)ccc23)cc1C(=O)O	RTF Ca sens act active, C-LANA FP 110, Keap1 Nrf2 FP 26
CC1C(=O)N2CCCc3cc(NC(=O)CC(C)(C)C)cc1c32 (stereo unspecified)	none
CCOC(=O)CN1C=C(c2ccc3ccccc3n2)C(C[N+](=O)[O-])c2ccccc21 (stereo unspecified)	RTF Ca sens act 36, eLon inh 115
CCOC(=O)C1=C(Cc2ccc(OC)cc2)C(=O)c2ccccc2C1=O	eLon inh 28.4
CCC(CC)=N/N=C/c1c(O)n(CC)c2cc(C3=NNC(=O)CC3)ccc12	none
CC1=CC2=NC(=O)/C(=C/c3coc4ccc(Cl)cc4c3=O)C(=N)N2O1	RTF Ca sens act 58
COc1ccc(C2N3CC4(C)CN2CC(C)(C3)C4O)cc1OC (stereo unspecified)	none
Oc1ccc(C2C=C(c3ccc(F)cc3)Nc3ncnn32)cc1 (stereo unspecified)	none
